These results are taken from PubChem BioAssay (Tox21).

Several values for one entry are separate records, joined by “and”; a condition that tells them apart may be missing. Identical values can stand only once. Inconclusive results are not listed. Activity calls are given as the source filed them. Unless noted, calls follow the shape of the full dose curve.

The nature of test [1]: Nuclear factor erythroid 2-related factor 2/antioxidant responsive element (Nrf2/ARE) small molecule agonists: luciferase reporter gene qHTS assay in human keratinocytes (AID 1919969). Also: nearly all actives have a fitted effect of over 35% in size. Also: potency is read from the fitted curve at half-maximal effect. In general terms: In a reporter assay the amount or activity of a reporter protein is the signal.
The target of test [2] is Gonadotropin-releasing hormone receptor (Homo sapiens) (UniProt P30968). Kind of test: Human gonadotropin-releasing hormone receptor (GnRHR) small molecule agonists, calcium flux assay in GnRHR-HEK293 cells (AID 1920063). Also: nearly all actives have a fitted effect of over 35% in size. Also: potency is read from the fitted curve at half-maximal effect. Put shortly: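 Fluorescence kinetics (480 nm excitation, 540 nm emission; 3 min, 1 s steps) report calcium mobilisation in human GnRHR-HEK293 cells in agonist mode. Dye incubation: 1 h, 37 C.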
For orientation: Calcium assays in cells follow changes in intracellular calcium, usually with a dye or a luminescent sensor.

Test [3] addresses KiSS-1 receptor (Homo sapiens) (UniProt Q969F8). The test is described as follows: Human kisspeptin (KISS1R) small molecule agonists, calcium flux assay in KISS1R-HEK293 cells (AID 1920064; active = well fitted activation curve with a large enough effect in the repeat runs; also: potency is read from the fitted curve at half-maximal effect). Put shortly: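 Measures KISS1R agonism through calcium-sensitive dye fluorescence in stably transfected HEK293 cells, read for 3 min after pin-tool compound delivery; 15-point titrations in triplicate.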

Test [4] is described as follows: G protein-coupled receptor (GPCR) small molecule agonists, calcium flux assay: HEK293 wild type cell line counter screen (AID 1920065). Also: potency is read from the fitted curve at half-maximal effect. In short, it runs like this: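 Readout: fluorescence at 480 nm excitation/540 nm emission, sampled at 1 s intervals for 3 min. Cells had been cultured 18 h, then dye-loaded 1 h at 37 C before compound or ATP addition.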
The nature of test [5]: p53 small molecule agonists, cell-based qHTS assay with human liver microsomes (AID 1963577).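 Also: p53 response element beta-lactamase reporter cells with liver microsomes plus NADPH.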 Put shortly:
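Metabolically competent format: test substances, human liver microsomes and NADPH (both 0.5 mg/mL final) incubated with p53RE-bla cells 16 h at 37 C. Beta-lactamase reporter signal then quantified by fluorescence.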
A general note: qHTS replaces the single test concentration by a dilution series.

A short description of test [6]: p53 small molecule agonists, cell-based qHTS assay with human liver microsomes: qHTS cell viability counter screen (AID 1963579). Also: nearly all actives have a fitted effect of over 45% in size. In short, it runs like this: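 Tox21 library compounds, delivered from DMSO stocks, were tested on p53RE-bla cells together with 0.5 mg/mL human liver microsomes and 0.5 mg/mL NADPH (final) over 16 h at 37 C; CellTiter-Glo luminescence served as the cytotoxicity measure.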

A short description of test [7]: p53 small molecule agonists, cell-based qHTS assay with rat liver microsomes: qHTS cell viability counter screen (AID 1963580). Also: nearly all actives have a fitted effect of over 45% in size. Put shortly:
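HCT-116 p53RE-bla, 4,000 cells/well, 5 h pre-incubation; cpd + rat liver microsomes 0.5 mg/mL + NADPH 0.5 mg/mL (final); 16 h, 37 C; CellTiter-Glo, 30 min RT; luminescence.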

The nature of test [8]: p53 small molecule agonists, cell-based qHTS assay: qHTS cell viability counter screen (AID 1963581). Also: nearly all actives have a fitted effect of over 45% in size. In short, it runs like this: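 In the same plates used for the p53 bla reporter, HCT-116 cells given compounds for 16 h at 37 C received CellTiter-Glo; luminescence was recorded 30 min later at room temperature.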
Test [9] deals with 5-hydroxytryptamine receptor 2A (Homo sapiens) (UniProt P28223). The test is described as follows: 5-hydroxytryptamine receptor 2A (HTR2A) small molecule agonists, cell-based qHTS assay (AID 1963587). Also: nearly all actives have a fitted effect of over 30% in size. Also: potency is read from the fitted curve at half-maximal effect. In short, it runs like this: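 Kinetic calcium-flux fluorescence (2 min, 1 sec intervals) after compound addition in agonist mode. HTR2A-CHO cells were cultured 18 h, then dye-loaded 1 h at 37 C.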

The target of test [10] is Muscarinic acetylcholine receptor M1 (Homo sapiens) (UniProt P11229). The test is described as follows: Cholinergic receptor muscarinic 1 (CHRM1) small molecule antagonists, cell-based qHTS assay (AID 1963588). Also: nearly all actives have a fitted effect of over 40% in size. Also: potency is read from the fitted curve at half-maximal effect. In short, it runs like this:
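CHRM1-CHO calcium-flux assay, antagonist mode. Cells were seeded 18 h, dye-loaded 1 h at 37 C and given compound for 5 min at RT, then acetylcholine was added at 50nM. FDSS fluorescence was read 3 min; 15 concentrations, three runs.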

The target is the same in test [11]. The test is described as follows: Cholinergic receptor muscarinic 1 (CHRM1) small molecule agonists, cell-based qHTS assay (AID 1963589). Also: nearly all actives have a fitted effect of over 35% in size. Also: potency is read from the fitted curve at half-maximal effect. Put shortly:
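Each compound was tested at 15 concentrations across three independent runs on dye-loaded CHO cells stably expressing human CHRM1, reading intracellular calcium fluorescence kinetically at 1 sec intervals.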

The target in test [12] is Beta-2 adrenergic receptor (Homo sapiens) (UniProt P07550). Kind of test: Adrenergic beta2 receptor (ADRB2) small molecule antagonists, cell-based qHTS assay (AID 1963592). Also: series mostly up to about 92 µM; nearly all actives have a fitted effect of over 50% in size. Put shortly: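 Cells (CHO, stable ADRB2 overexpression) incubated 18-20hr at 37C; compounds added from DMSO; agonist mix (1nM isoproterenol, 100uM IBMX, 25uM Ro-20-1724) added; 0.5hr RT; d2-cAMP and anti-cAMP-cryptate added; 1hr RT; 665/615 nm read.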

The target in test [13] is D(2) dopamine receptor (Homo sapiens) (UniProt P14416). Kind of test: Dopamine D2 receptor (DRD2) small molecule agonists, cell-based qHTS assay (AID 1963594). Also: nearly all actives have a fitted effect of over 35% in size. Put shortly:
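cAMP accumulation in DRD2-HEK293 cells measured by HTRF after 1 h detection; compounds added 10 min before NKH477 (200nM […]) forskolin-analogue stimulation, 30 min at room temperature, with Ro20-1724 present at 0.1 mM final.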

For test [14] the target is unchanged. Kind of test: Dopamine D2 receptor (DRD2) small molecule antagonists, cell-based qHTS assay (AID 1963595; active = well fitted inhibition curve with a large enough effect in the signal ratio in the repeat runs, with a control signal flat; the % refers to the signal ratio; also: potency is read from the fitted curve at half-maximal effect). In short, it runs like this:
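Antagonist mode in DRD2-HEK293 cells: after compound addition with 0.1 mM Ro20-1724, cells received quinpirole (12 nM) and NKH477 (200 nM) for 30 min at room temperature; HTRF cAMP read after 1 h detection.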

The target of test [15] is 5-hydroxytryptamine receptor 2A (Homo sapiens) (UniProt P28223). Kind of test: 5-hydroxytryptamine receptor 2A (HTR2A) small molecule antagonists, cell-based qHTS assay (AID 1963586). Also: nearly all actives have a fitted effect of over 45% in size. In short, it runs like this: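 Antagonist-mode intracellular calcium assay: DOI (4 nM) added after 5 min compound pre-incubation at room temperature to dye-loaded HTR2A-CHO cells. Fluorescence followed for 3 min, sampled every second.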

Test [16] in a line: cAMP Responsive Elements (CRE) small molecule antagonists, cell-based qHTS assay (AID 1963591; active = well fitted inhibition curve with a large enough effect in the signal ratio in the repeat runs, not every such curve was filed as active; the % refers to the signal ratio). Put shortly: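 Inhibition of NKH477-driven (0.25 uM final) CRE-beta-lactamase signal in HEK293T cells, 3 h compound exposure at 37 °C, detected by FRET substrate fluorescence.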
In test [17] the target is Beta-2 adrenergic receptor (Homo sapiens) (UniProt P07550). The test is described as follows: Adrenergic beta2 receptor (ADRB2) small molecule agonists, cell-based qHTS assay (AID 1963593).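 Also: CHO cells stably overexpressing human ADRB2.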 In short, it runs like this: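 CHO cells stably over-expressing ADRB2 were plated overnight at 37C, then dosed with compounds plus a stimulation mix containing 100uM IBMX and 25uM Ro-20-1724 for 0.5hr at room temperature. cAMP was measured by HTRF competition, 1hr.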

Test [18] can be described thus: p53 small molecule agonists, cell-based qHTS assay with rat liver microsomes (AID 1963578). Put shortly: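 Each plate received p53RE-bla cells, then compound, then rat liver microsomes and NADPH (both 0.5 mg/mL final). Plates were held 16 h at 37 C, and beta-lactamase activity was detected with LiveBLAzer over 2 h.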
Test [19] can be described thus: cAMP Responsive Elements (CRE) small molecule agonists, cell-based qHTS assay (AID 1963590). Put shortly:
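Cell line: CRE-bla HEK 293T; medium DMEM/10% dialyzed FBS/0.1 mM NEAA/1 mM pyruvate/25 mM HEPES; 3 h compound exposure; beta-lactamase FRET readout after 2 h substrate loading at RT.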

Muscarinic acetylcholine receptor M1 (Homo sapiens), sequence (P11229 whole entry, looked up): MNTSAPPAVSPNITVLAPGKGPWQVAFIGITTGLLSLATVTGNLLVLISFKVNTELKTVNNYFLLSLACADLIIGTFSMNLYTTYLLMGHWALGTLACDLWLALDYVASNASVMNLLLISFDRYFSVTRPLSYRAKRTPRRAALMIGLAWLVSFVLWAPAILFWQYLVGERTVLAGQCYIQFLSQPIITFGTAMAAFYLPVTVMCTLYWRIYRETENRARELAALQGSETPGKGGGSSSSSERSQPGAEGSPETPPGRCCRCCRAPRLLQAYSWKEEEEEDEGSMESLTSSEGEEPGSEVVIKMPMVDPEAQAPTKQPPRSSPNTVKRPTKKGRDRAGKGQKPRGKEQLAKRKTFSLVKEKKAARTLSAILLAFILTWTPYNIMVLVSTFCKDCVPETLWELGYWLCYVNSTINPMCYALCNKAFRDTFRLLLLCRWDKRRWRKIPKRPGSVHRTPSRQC
D(2) dopamine receptor (Homo sapiens), sequence (P14416 whole entry, looked up): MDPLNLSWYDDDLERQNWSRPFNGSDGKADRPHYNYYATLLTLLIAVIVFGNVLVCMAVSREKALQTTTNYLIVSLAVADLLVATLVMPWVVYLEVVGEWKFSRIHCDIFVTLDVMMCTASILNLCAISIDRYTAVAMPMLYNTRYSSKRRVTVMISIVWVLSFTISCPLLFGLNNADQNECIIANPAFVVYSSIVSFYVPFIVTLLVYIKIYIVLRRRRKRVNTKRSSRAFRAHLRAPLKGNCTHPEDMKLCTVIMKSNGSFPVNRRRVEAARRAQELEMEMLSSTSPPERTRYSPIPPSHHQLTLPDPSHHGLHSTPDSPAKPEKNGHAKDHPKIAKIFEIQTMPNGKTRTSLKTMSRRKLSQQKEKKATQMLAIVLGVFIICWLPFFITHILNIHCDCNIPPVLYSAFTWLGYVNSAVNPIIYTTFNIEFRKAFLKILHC
5-hydroxytryptamine receptor 2A (Homo sapiens), sequence (P28223 whole entry, looked up): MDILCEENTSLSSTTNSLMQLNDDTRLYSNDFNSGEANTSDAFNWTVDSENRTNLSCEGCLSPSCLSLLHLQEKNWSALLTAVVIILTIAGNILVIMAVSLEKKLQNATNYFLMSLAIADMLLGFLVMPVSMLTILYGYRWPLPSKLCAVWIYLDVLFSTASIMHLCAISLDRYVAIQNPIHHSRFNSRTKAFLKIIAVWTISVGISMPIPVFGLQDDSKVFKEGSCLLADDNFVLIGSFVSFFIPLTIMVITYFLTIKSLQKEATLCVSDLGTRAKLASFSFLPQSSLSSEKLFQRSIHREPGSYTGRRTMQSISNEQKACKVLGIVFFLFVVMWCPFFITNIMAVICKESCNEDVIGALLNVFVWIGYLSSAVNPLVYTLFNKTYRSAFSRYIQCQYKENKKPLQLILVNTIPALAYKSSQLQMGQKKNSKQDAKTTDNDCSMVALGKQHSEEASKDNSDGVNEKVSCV
Beta-2 adrenergic receptor (Homo sapiens), sequence (P07550 whole entry, looked up): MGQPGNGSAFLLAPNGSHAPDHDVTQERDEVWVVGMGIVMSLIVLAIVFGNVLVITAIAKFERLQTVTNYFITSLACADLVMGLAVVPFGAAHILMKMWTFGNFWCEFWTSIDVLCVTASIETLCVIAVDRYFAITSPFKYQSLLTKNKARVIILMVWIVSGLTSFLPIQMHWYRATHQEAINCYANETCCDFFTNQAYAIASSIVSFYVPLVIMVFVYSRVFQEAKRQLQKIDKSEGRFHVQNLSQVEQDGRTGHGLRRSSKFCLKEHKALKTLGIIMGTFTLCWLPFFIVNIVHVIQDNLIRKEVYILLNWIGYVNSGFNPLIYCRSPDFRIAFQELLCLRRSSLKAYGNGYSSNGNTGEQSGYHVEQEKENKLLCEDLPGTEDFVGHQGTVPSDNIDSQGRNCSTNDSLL
Gonadotropin-releasing hormone receptor (Homo sapiens), sequence (P30968 whole entry, looked up): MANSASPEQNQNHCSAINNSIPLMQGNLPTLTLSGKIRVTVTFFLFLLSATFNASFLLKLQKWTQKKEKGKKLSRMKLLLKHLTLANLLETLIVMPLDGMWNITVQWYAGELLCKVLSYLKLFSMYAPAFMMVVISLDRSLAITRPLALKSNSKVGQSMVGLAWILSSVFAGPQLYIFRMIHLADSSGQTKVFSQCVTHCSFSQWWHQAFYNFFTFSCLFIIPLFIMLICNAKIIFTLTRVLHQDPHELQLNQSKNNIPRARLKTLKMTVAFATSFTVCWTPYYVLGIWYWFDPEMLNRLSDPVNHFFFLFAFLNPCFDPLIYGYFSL
KiSS-1 receptor (Homo sapiens), sequence (Q969F8 whole entry, looked up): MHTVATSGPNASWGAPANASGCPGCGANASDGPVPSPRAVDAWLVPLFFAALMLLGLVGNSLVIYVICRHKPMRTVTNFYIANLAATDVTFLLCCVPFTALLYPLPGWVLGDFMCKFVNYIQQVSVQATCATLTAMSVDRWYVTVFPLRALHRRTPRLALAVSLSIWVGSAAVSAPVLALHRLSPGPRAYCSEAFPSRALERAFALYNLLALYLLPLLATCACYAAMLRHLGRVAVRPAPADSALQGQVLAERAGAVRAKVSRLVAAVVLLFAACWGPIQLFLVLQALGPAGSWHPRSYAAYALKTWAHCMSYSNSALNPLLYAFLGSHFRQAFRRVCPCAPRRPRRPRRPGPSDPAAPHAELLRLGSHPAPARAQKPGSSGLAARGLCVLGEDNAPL

With `CSc1ccc2c(c1)C(N1CCN(C)CC1)Cc1ccccc1S2` (stereo not given), the Potency result in test [1], in test [2], in test [3], in test [4], in [5] and in [6] was “inactive” in each case. For the same compound, the Potency result in [7], in [8], in test [9], in [11], in test [12] and in [13] was “inactive” throughout. The Potency is 0.729 µM (active) in [10] and 0.0473 µM (active) in test [14].
For the compound `c1cc(N(CC2CO2)CC2CO2)ccc1OCC1CO1` (stereo not given), in [1], the Potency was 27.3 µM (active) and 24.3 µM (active). For the same compound, the Potency result in test [2], in test [3], in test [4], in test [6], in [7] and in test [8] was “inactive” in each case. For the same compound, the Potency result in [15], in test [9], in [10], in test [11], in test [12] and in test [13] was “inactive” each time. For the same compound, the Potency entry in test [14] was “inactive”.
For the compound `Brc1cc(-c2ccc(Br)c(Br)c2Br)cc(Br)c1Br`, the Potency entry in [1], in test [2], in [3], in test [4], in test [6] and in test [7] was “inactive” throughout. In addition, the Potency result in test [8], in test [15], in [9], in test [10], in [11] and in [16] was “inactive” in each case. The Potency entry in [12], in [17], in [13] and in test [14] was “inactive” in each case.
Regarding `Nc1ccc2c3c(cccc13)-c1ccccc1-2`, the Potency result in [1], in [6], in [7], in [15], in test [10] and in test [12] was “inactive” in each case. The Potency result in [14] was “inactive”. For the same compound, the Potency was 35.1 µM (active) in test [2]; 55.5 µM (active) in test [3]; 39.3 µM (active) in [4]; 24.8 µM (active) in test [9]; 49.5 µM (active) in test [11].
With `Cc1cc(O)ccc1O`, the Potency in test [1] was 24.6 µM (active). Moreover, the Potency entry in test [2], in test [3], in test [4], in test [18], in [7] and in test [8] was “inactive” in each case. Further, the Potency entry in test [15], in test [9], in test [10], in test [11] and in test [12] was “inactive” each time.
In the case of `C/C=C1/C(=O)C[C@H]2[C@@H]3CCC4=CC(=O)CC[C@]4(C)[C@H]3CC[C@]12C`, the Potency in test [1] is 68.4 µM (active). The Potency entry in test [2], in test [3], in test [4], in [6], in [7] and in [8] was “inactive” throughout. In addition, the Potency result in test [15], in [9], in [11], in test [12], in test [13] and in [14] was “inactive” throughout.
Take `CC/C=C/CCCCCCCCCCOC(C)=O`: the Potency entry in [1], in test [2], in test [3], in test [4], in test [6] and in [7] was “inactive” each time. For the same compound, the Potency entry in test [8], in [15], in test [9], in [10], in test [11] and in test [16] was “inactive” each time. Further, the Potency entry in test [12], in test [17], in test [13] and in [14] was “inactive” each time.
As to `CCOc1ccc(NC(=O)CC(C)=O)cc1`, the Potency entry in test [1], in [2], in test [3], in [4], in [6] and in test [7] was “inactive” in each case. Besides, the Potency entry in [8], in test [15], in test [9], in test [10], in test [19] and in [12] was “inactive” throughout. Further, the Potency entry in test [13] was “inactive”.
